From PubChem BioAssay (EPA / NIEHS)
Where “and” joins values, the source holds several entries; their conditions need not be identical. Equal entries are not always repeated. Records with an inconclusive call do not appear. Where a structure was tested more than once in an assay, its records may differ in their call. Calls of active or inactive are those of the source. How the source made its calls, unless noted: active means hit-call score of the fitted dose curve at least 0.9, where 1 is the maximum; inconclusive means response in the unintended direction; inactive means score below 0.9.

What was measured:
[1] = molecular target: CCAAT/enhancer-binding protein beta (Homo sapiens) (UniProt P17676); test: ATG_C_EBP_CIS: Attagene CIS-FACTORIAL HepG2 Assay for human CCAAT/Enhancer Binding Protein (C/EBP) beta (AID 2282927; active means hit-call score of the fitted dose curve at least 0.9, where 1 is the maximum; inactive means score below 0.9); settings: HepG2 Attagene cis-factorial transcription factor reporter; actives raise or lower the signal
Outline: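 Chemical-treated HepG2 cells (24 h) bearing cis-regulated reporter constructs were processed for total RNA, then reverse transcription, PCR amplification, fluorescent primer extension and fragment analysis; gain- and loss-of-signal were fitted against DMSO.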

[2] = ATG_AP_2_CIS: Attagene CIS-FACTORIAL HepG2 Assay for human Activator Protein 2 (AP-2) (AID 2282932; active means hit-call score of the fitted dose curve at least 0.9, where 1 is the maximum; inactive means score below 0.9); settings: HepG2 AP-2 cis-reporter, Attagene transcription factor profiling; actives raise or lower the signal
Outline: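 Cells (HepG2) transfected with promoter-driven reporter constructs, treated 24 h. Total RNA reverse-transcribed, reporter cDNA PCR-amplified, FAM-labelled by primer extension, digested, resolved by capillary electrophoresis. Activity fitted both directions versus DMSO.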

[3] = ATG_BRE_CIS: Attagene CIS-FACTORIAL HepG2 Assay for human Bone Morphogenetic Protein (BMP) Response Element (BRE) (AID 2282933; active means hit-call score of the fitted dose curve at least 0.9, where 1 is the maximum; inactive means score below 0.9); settings: HepG2 BMP response element reporter, Attagene transcription factor profiling; actives raise or lower the signal
Outline: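 Fluorescence-labelled reporter cDNA fragments, separated by capillary electrophoresis, gave the signal for this component of a 52-readout multiplex. HepG2 cells were transfected, exposed to chemicals for 24 h, and compared with DMSO using bidirectional fitting.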

[4] = ATG_E_Box_CIS: Attagene CIS-FACTORIAL HepG2 Assay for human Enhancer Box (E-box) (AID 2282936; active means hit-call score of the fitted dose curve at least 0.9, where 1 is the maximum; inactive means score below 0.9); settings: HepG2 E-box cis-reporter transcription, actives raise or lower the signal
Outline: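 Endogenous transcription factor activity was sensed in human HepG2 liver cells through transfected cis-promoter reporter units. After 24 h of dosing, total RNA was reverse-transcribed and reporter cDNA resolved by capillary electrophoresis.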

[5] = TOX21_p53_BLA_p2_viability: Viability Assessment in the Tox21 HCT-116 p53 Agonism Beta-lactamase Assay, Phase 2 (AID 2283591);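 further: compound exposure lasted 16 h at 37 °C; actives lower the ATP signal meaning cytotoxicity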
Outline: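 HCT-116 p53-bla cells (4000/well) rested 5 h at 37C, then received compounds in DMSO (217-fold dilution) for 16 h at 37C, 5% CO2. After the CCF4 read, CellTiter-Glo was added; ATP luminescence was read after 30 min at room temperature.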

[6] = molecular target: Cellular tumor antigen p53 (Homo sapiens) (UniProt P04637); test: TOX21_p53_BLA_p2_ratio: Tox21 HCT-116 p53 Agonism Beta-lactamase Assay, Ratio, Phase 2 (AID 2283592)
Outline: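 DMSO-normalized, positive-direction endpoint derived from the 460 nm/530 nm FRET ratio in HCT116 p53 beta-lactamase reporter cells exposed 16 h at 37C and loaded with CCF4-AM for 2 h.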

[7] = TOX21_p53_BLA_p3_viability: Viability Assessment in the Tox21 HCT-116 p53 Agonism Beta-lactamase Assay, Phase 3 (AID 2283593);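 further: cells exposed to compound for 16 h before reading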
Outline: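 HCT-116 cells (4000/well) rested 5 h at 37C, then got DMSO compounds by pin tool (217-fold dilution) for 16 h at 37C, 5% CO2. After the bla read, CellTiter-Glo was added and luminescence read at 30 min, room temperature.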

[8] = molecular target: Cellular tumor antigen p53 (Homo sapiens) (UniProt P04637); test: TOX21_p53_BLA_p3_ratio: Tox21 HCT-116 p53 Agonism Beta-lactamase Assay, Ratio, Phase 3 (AID 2283596)
Outline: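 Cells were seeded at 4000/well, rested 5 h at 37C, then dosed with DMSO compound solutions (217-fold dilution) for 16 h. CCF4-AM substrate was loaded for 2 h at room temperature, and the 460/530 nm emission ratio was fitted for gain of signal versus DMSO.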

[9] = molecular target: Cellular tumor antigen p53 (Homo sapiens) (UniProt P04637); test: TOX21_p53_BLA_p5_ratio: Tox21 HCT-116 p53 Agonism Beta-lactamase Assay, Ratio, Phase 5 (AID 2283599)
Outline: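 HCT-116 cells carrying a p53-inducible beta-lactamase reporter were seeded at 4000 cells/well and dosed after 5 h with compound in DMSO (217-fold dilution). After 16 h at 37C, CCF4-AM substrate was added for 2 h, and the 460/530 nm emission ratio was scored as gain-of-signal versus DMSO.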

[10] = TOX21_p53_BLA_p5_viability: Viability Assessment in the Tox21 HCT-116 p53 Agonism Beta-lactamase Assay, Phase 5 (AID 2283600)
Outline: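 Here cell health was gauged by ATP levels in wells holding 4000 cells, each treated 16 h with DMSO-delivered compounds at 217-fold dilution; reduced luminescence marked toxicity.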

[11] = molecular target: Cellular tumor antigen p53 (Homo sapiens) (UniProt P04637); test: TOX21_p53_BLA_p4_ratio: Tox21 HCT-116 p53 Agonism Beta-lactamase Assay, Ratio, Phase 4 (AID 2283601)
Outline: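 HCT116 cells carrying an inducible beta-lactamase reporter were plated at 4000 cells/well, rested 5 h, then exposed to compounds in DMSO (217-fold dilution) for 16 h at 37C. CCF4-AM substrate was loaded 2 h at room temperature; 460/530 nm emission ratio scored gain-of-signal versus DMSO.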

[12] = read-out: Interleukin-8 (IL8), CXCL8 (gene 3576); test: BSK_3C_IL8: BioMAP Diversity Plus: 3C Assay for Interleukin-8 (IL8) Biomarker Activity (AID 2283020; active means hit-call score of the fitted dose curve at least 0.9, where 1 is the maximum; inactive means score below 0.9); settings: primary human endothelial cells (HUVEC); actives raise or lower the signal
Outline: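 Endothelial primary cells of human umbilical vein origin are dosed with chemical; after 24 h the IL-8 biomarker is measured by ELISA, and concentration–response is fitted in both directions versus DMSO.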

[13] = read-out: Thrombomodulin, THBD (gene 7056); test: BSK_3C_Thrombomodulin: BioMAP Diversity Plus: 3C Assay for Thrombomodulin Biomarker Activity (AID 2283029; active means hit-call score of the fitted dose curve at least 0.9, where 1 is the maximum; inactive means score below 0.9); settings: primary human endothelial cells (HUVEC); actives raise or lower the signal
Outline: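 Endothelial cells from umbilical vein are dosed with test chemical and incubated 24 h. Thrombomodulin is then quantified by ELISA, with DMSO serving as negative control and activity baseline.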

[14] = read-out: Vascular cell adhesion molecule 1 (VCAM1), VCAM1 (gene 7412); test: BSK_CASM3C_VCAM1: BioMAP Diversity Plus: CASM3C Assay for Vascular cell adhesion molecule 1 (VCAM1) Biomarker Activity (AID 2283055; active means hit-call score of the fitted dose curve at least 0.9, where 1 is the maximum; inactive means score below 0.9;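 further: VCAM-1 protein level quantified by ELISA on the cells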); settings: primary human coronary artery smooth muscle cells; actives raise or lower the signal
CD40, CD40 (gene 958) = test: BSK_SAg_CD40: BioMAP Diversity Plus: SAg Assay for CD40 Biomarker Activity (AID 2283088; active means hit-call score of the fitted dose curve at least 0.9, where 1 is the maximum; inactive means score below 0.9); settings: primary human HUVEC with PBMC; actives raise or lower the signal
Outline: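 Endpoint derived by fitting increases or decreases versus DMSO controls. CD40 is detected by fluorescence ELISA in a human vascular co-culture of endothelium and PBMC at 24 h.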

[15] = TOX21_p53_BLA_p4_viability: Viability Assessment in the Tox21 HCT-116 p53 Agonism Beta-lactamase Assay, Phase 4 (AID 2283597);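 further: hits lower the luminescence signal meaning cytotoxicity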
Outline: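 In this multiplexed secondary endpoint, HCT116 cells (4000 per well, compound at 5 h, 16 h treatment) received CellTiter-Glo after the beta-lactamase read. Luminescence after 30 min RT reflects ATP, and falling signal marks cytotoxicity.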

[16] = CCTE_Harrill_HTTr_Viability_MCF7: CCTE's 6-hour Cell Viability Assessment for the High-Throughput Transcriptomics (HTTr) Platform, in MCF-7 cells cultured in DMEM + 10% fetal bovine serum, Harrill Lab (AID 2284010; active means hit-call score of the fitted dose curve at least 0.9, where 1 is the maximum; inactive means score below 0.9)
Outline: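 Read-out is propidium iodide gain of signal by high-content imaging, reflecting membrane integrity loss. Measurements are taken 6 h after dosing, eight concentrations per chemical, with DMSO serving as baseline for bidirectional curve fitting.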

[17] = CCTE_Harrill_HTTr_Apoptosis_MCF7: CCTE's 6-hour Apoptosis Assessment for the High-Throughput Transcriptomics (HTTr) Platform, in MCF-7 cells cultured in DMEM + 10% fetal bovine serum, Harrill Lab (AID 2284011; active means hit-call score of the fitted dose curve at least 0.9, where 1 is the maximum; inactive means score below 0.9)
Outline: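 Apoptosis in MCF-7 cells grown in DMEM with 10% fetal bovine serum was scored after a six hour exposure by high content imaging of caspase-3/7 activation (CellEvent Caspase 3/7 Green), with DMSO serving as negative control and baseline.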

[18] = molecular target: bovine Estrogen Receptor (ER), ESR1 (gene 407238) (UniProt P49884); test: NVS_NR_bER: NovaScreen (NVS) Nuclear Receptor Binding Assay for bovine Estrogen Receptor (ER) (AID 2283345);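 further: actives lower the bound radioligand count which means they displace the ER ligand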
Outline: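 Scintillation counting of displaced radioligand gave the readout; bovine uterine membrane extract supplied the receptor. Measured 18 h post-dose, normalized to DMSO baseline. Single 25 uM duplicate screen preceded concentration-response follow-up.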

[19] = molecular target: Estrogen receptor (Homo sapiens) (UniProt P03372); test: NVS_NR_hER: NovaScreen (NVS) Nuclear Receptor Binding Assay for human Estrogen Receptor (ER) (AID 2283348)
Outline: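 Radiodetection of ligand displacement in a lysate-based, cell-free format using MCF7 extracts, read at 18 hours. Duplicate 25 uM primary testing, then concentration series for actives.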

Measured: AC50

Sequence of bovine Estrogen Receptor (ER), ESR1 (gene 407238) (P49884 whole entry, looked up): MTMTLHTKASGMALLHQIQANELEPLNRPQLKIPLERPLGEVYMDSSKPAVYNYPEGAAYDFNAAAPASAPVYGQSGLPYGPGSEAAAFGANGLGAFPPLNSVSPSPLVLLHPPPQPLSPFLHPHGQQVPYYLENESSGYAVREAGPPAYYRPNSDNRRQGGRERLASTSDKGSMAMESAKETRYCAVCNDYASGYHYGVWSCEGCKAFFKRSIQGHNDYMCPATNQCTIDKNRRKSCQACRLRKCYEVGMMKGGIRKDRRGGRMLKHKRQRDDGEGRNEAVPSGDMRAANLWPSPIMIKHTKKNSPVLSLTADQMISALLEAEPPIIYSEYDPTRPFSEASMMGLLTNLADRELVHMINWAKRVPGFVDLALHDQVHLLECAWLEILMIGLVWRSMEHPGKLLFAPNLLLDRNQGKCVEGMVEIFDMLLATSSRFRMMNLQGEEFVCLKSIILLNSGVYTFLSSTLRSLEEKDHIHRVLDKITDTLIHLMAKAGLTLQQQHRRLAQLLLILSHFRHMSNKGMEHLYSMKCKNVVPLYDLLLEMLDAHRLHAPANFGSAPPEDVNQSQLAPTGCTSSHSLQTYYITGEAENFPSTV
Sequence of Cellular tumor antigen p53 (Homo sapiens) (P04637 whole entry, looked up): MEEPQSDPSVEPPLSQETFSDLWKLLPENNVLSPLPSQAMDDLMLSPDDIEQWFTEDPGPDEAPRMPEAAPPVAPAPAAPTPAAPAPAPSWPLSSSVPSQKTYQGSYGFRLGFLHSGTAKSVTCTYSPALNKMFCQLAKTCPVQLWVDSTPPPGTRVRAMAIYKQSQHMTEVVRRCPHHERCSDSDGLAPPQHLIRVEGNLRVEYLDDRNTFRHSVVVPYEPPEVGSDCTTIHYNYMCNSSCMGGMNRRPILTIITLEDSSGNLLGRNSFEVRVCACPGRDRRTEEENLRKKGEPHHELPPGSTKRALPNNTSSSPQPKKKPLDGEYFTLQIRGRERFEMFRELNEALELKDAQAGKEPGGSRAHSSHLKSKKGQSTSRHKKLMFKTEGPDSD
Sequence of CCAAT/enhancer-binding protein beta (Homo sapiens) (P17676 whole entry, looked up, the tested form may be a part): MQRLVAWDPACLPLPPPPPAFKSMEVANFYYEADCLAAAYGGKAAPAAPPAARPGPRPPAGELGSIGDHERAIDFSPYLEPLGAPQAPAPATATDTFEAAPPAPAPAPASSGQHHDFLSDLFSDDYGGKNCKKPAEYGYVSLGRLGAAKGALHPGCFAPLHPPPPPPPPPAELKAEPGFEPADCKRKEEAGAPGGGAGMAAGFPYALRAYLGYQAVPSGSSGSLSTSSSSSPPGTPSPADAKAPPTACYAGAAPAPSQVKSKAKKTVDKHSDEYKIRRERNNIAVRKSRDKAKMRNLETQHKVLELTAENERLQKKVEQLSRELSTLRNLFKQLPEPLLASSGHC
Sequence of Estrogen receptor (Homo sapiens) (P03372 whole entry, looked up): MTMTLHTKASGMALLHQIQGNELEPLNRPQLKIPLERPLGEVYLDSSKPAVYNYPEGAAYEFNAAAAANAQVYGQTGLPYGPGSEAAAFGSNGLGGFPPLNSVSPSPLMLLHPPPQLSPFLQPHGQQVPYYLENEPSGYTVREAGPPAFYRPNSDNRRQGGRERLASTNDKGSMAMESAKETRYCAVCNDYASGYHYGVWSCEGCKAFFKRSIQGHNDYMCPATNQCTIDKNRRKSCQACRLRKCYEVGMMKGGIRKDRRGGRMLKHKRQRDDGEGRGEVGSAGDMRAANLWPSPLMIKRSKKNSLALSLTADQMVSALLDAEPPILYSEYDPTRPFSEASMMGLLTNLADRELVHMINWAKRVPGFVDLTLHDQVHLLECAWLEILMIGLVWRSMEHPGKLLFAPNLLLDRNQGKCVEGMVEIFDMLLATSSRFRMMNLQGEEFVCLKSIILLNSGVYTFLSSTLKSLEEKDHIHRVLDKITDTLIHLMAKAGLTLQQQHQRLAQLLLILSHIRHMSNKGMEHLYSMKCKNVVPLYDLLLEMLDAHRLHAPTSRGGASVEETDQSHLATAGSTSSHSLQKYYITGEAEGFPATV

C[Si](C)(C)O[Si](C)(C)O[Si](C)(C)C
inactive: [1] | [2] | [3] | [4] | [5] | [6] | [7] | [8] | [9] | [10] | [11]

COc1cc(CNC(=O)CCCC/C=C/C(C)C)ccc1O
inactive: [12] | [13] | [14] | CD40, CD40 (gene 958) | [5] | [6] | [7] | [8] | [15] | [9] | [10] | [11] | [16] | [17]
active: [13] 15.1 µM | CD40, CD40 (gene 958) 20 µM

CC[N+](CC)(CC(=O)Nc1c(C)cccc1C)Cc1ccccc1
inactive: [1] | [2] | [3] | [4] | [12] | [13] | [14] | CD40, CD40 (gene 958)

CCCN[C@H]1CCc2nc(N)sc2C1
not listed: [12] | [13] | [14] | CD40, CD40 (gene 958) | [16] | [17] | [18] | [19]
inactive: all other assays above

COc1ccc2ccccc2c1
inactive: [1] | [2] | [3] | [4] | [16] | [17]

CCCCCC[C@@H](O)C/C=C\CCCCCCCC(=O)O
active: [1] 77 µM | [3] 139 µM | [4] 170 µM | [6] 68.9 µM | [7] 30.5 µM | [8] 36.6 µM | [15] 40.5 µM and 27.9 µM | [9] 37.4 µM | [11] 73.6 µM
inactive: [2] | [5] | [6] | [7] | [8] | [15] | [9] | [10] | [11] | [16] | [17]

Nc1nc(N)c2nc(-c3ccccc3)c(N)nc2n1
inactive: [18] | [19] | [5] | [6] | [7] | [8] | [15] | [10] | [16] | [17]
active: [5] 85.6 µM | [6] 32.3 µM and 16.7 µM | [8] 33.5 µM | [9] 17.5 µM and 38.9 µM and 28 µM | [11] 26.9 µM and 21.1 µM and 29.1 µM

O=[N+]([O-])c1cc(S(=O)(=O)Nc2ccccc2)ccc1Nc1ccccc1
active: [12] 30.7 µM | [13] 20 µM | [14] 20 µM | CD40, CD40 (gene 958) 26 µM and 25 µM
inactive: [12] | [13] | [14]

CCCCCCCCCC/C=C/C1CC(=O)OC1=O (centres undefined)
not listed: [9] | [16] | [17] | [19]
inactive: all other assays above

Oc1cccc2ccccc12
not listed: [8] | [18] | [19]
inactive: all other assays above

OC(C(F)(F)F)(C(F)(F)F)C(O)(C(F)(F)F)C(F)(F)F
inactive: [13]
active: [12] 39.9 µM and 45.7 µM | [13] 48 µM | [14] 30 µM | CD40, CD40 (gene 958) 35.2 µM and 28.6 µM

O=S(=O)(O)c1cccc2ccccc12
inactive: [1] | [2] | [3] | [4] | [5] | [8] | [9] | [11]

CCCCC(CC)COC(=O)C=Cc1ccc(OC)cc1 (centres undefined)
inactive: [14] | [5] | [6] | [7] | [8] | [15] | [9] | [10] | [16] | [17]
active: [12] 30.8 µM and 28.7 µM | [13] 9.77 µM and 8.63 µM | [14] 14.9 µM | CD40, CD40 (gene 958) 32.1 µM and 31.9 µM

Cc1c(C(N)=O)cc([N+](=O)[O-])cc1[N+](=O)[O-]
active: CD40, CD40 (gene 958) 32.4 µM
inactive: [12] | [13] | [14] | CD40, CD40 (gene 958) | [5] | [8] | [15] | [9] | [10] | [11]

O=[N+]([O-])c1cc[n+]([O-])cc1
inactive: [18] | [19] | [5] | [6] | [7] | [15] | [9] | [10] | [11]

CCCCCCOC(=O)CCCCCCCC(=O)OCCCCCC
inactive: [1] | [2] | [3] | [4]
